Most compounds without a hit are left out; they make up all but 2.4% or so of the library.
Pf gamet viab: P. falciparum stage V gametocyte viability inhibition; P. falciparum stage V gametocytes, ATP luminescence, 24 h; inhibition, % at 10.9 µM; 150,000 compounds, 0.065% hits;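 active = inhibition above the mean plus 3 SD of compounds within the control limits, set per campaign, cut at about 38% in these data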;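 also: 0% = DMSO wells and 100% = medium only without gametocytes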
MEKK3 PB1 HTS: modulators (inhibitors or enhancers) of MEK5 binding to human MEKK3 PB1 domain. Q99759. bead-based flow cytometry, Alexa488-MEK5 binding to MEKK3; actives lie on both sides; 0 = blocked by unlabeled MEK5, 100 = vehicle. binding response (% of control), % at 10 µM. 290,000 compounds, 1.4% hits. AID 1529;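 active = binding response more than 3 SD above or below the average of its plate-row segment, actives on both sides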;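 also: Alexa488 bead fluorescence after subtracting the streptavidin-only scavenger bead signal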
Target sequence (Q99759 whole entry, looked up, the tested form may be a part): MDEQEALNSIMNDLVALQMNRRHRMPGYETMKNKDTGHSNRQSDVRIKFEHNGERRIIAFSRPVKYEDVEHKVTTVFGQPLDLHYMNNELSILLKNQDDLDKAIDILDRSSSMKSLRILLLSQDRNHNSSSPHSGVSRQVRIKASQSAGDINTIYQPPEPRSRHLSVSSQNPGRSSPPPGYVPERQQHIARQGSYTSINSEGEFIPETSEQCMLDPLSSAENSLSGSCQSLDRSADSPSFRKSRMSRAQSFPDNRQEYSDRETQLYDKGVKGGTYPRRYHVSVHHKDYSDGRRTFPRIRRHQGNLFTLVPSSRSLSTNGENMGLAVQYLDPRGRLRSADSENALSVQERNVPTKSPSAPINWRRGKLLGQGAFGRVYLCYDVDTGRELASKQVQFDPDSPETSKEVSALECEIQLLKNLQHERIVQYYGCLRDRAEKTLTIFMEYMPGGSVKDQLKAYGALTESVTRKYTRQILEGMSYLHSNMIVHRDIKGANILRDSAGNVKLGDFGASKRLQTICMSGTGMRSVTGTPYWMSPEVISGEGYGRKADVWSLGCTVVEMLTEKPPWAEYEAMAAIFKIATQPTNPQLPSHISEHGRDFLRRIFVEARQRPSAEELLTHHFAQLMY
MEKK2wt PB1 HTS: raises or lowers MEK5 binding to wildtype human MEKK2 PB1 domain. Q9Y2U5. bead flow cytometry, Alexa488-MEK5 binding to MEKK2 WT; actives lie on both sides. AID 1531. binding response (% of control), % at 10 µM. 290,000 compounds, 1.1% hits; in the data active = binding response below about 67% or above about 130%
Arbovirus inh: antivirals against arbovirus infection | arbovirus infection cell-based antiviral screen | inhibition, % at 10 µM | 200,000 compounds, 0.37% hits | AID 1251; in the data active = inhibition above about 30%
MEKK2mut PB1 HTS: signal of MEK5 binding to mutant human MEKK2 PB1 domain; bead flow cytometry, Alexa488-MEK5 binding to MEKK2 mutant; percent response, % at 10 µM; 290,000 compounds, 0.35% hits; in the data active = percent response above about 24%, passing the limit was not always enough
MEKK2wt confirm: raises or lowers MEK5 binding to wildtype human MEKK2, retest. shares compounds with MEKK3 PB1 HTS. 5,900 compounds, 2.4% hits. binding response (% of control), % at 10 µM. bead flow cytometry, Alexa488-MEK5 binding to MEKK2 WT; actives lie on both sides; in the data active = binding response below about 16% or above about 210%; inactive = in between
MEKK2mut-MEK5: signal of MEK5 binding to mutant human MEKK2, retest | bead flow cytometry, Alexa488-MEK5 binding to MEKK2 mutant | shares compounds with MEKK3 PB1 HTS | percent response, % at 10 µM | 5,900 compounds, 2% hits; in the data active = percent response mostly above about 71%, no sharp cut-off; inactive = mostly below about 38%;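 also: higher means compound restores mutant binding toward wildtype level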
MEKK3-MEK5 inh: confirmation of inhibitors of MEK5 binding to human MEKK3. binding response (% of control), % at 10 µM. AID 1894. shares compounds with MEKK3 PB1 HTS. bead flow cytometry, Alexa488-MEK5 binding to MEKK3; stronger effect = lower value. 5,900 compounds, 1.8% hits;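 active = binding response below 72% of control, or above a set upper limit, though filed actives all read lower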;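 also: 100% = DMSO only wells and 0% = binding blocked by excess unlabeled MEK5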
* hit, by the source's call; · = no result given; [ ] = dose if it differs, or a comment.

SMILES	Pf gamet viab	MEKK3 PB1 HTS	MEKK2wt PB1 HTS	Arbovirus inh	MEKK2mut PB1 HTS	MEKK2wt confirm	MEKK2mut-MEK5	MEKK3-MEK5 inh
COc1ccc(CNCCC(c2ccc(OC)cc2)c2ccccc2OC)cc1 (centres undefined)	·	106	147*	·	21	149	41	104
CCOC(=O)NC1(C(F)(F)F)NC(=O)N(C2CCCCC2)C1=O (centres undefined)	·	91	-4.0*[inhibitor]	4	-34	110	8	108
COc1ccc(C(=O)O)cc1S(=O)(=O)N1CCCc2ccccc21	·	98	98	·	6	·	·	·
COc1ccc(N(CC(=O)N/N=C/c2ccc(N(C)C)cc2)S(=O)(=O)c2ccccc2)cc1	·	108	104	·	4	·	·	·
Cc1cc(C)cc(NC(=O)CN2CCN(c3ccccc3)CC2)c1	·	100	100	·	-1	·	·	·
NS(=O)(=O)c1cccc(NC(=O)CN2CCc3ccccc32)c1	11	98	21*[inhibitor]	-6	18	84	-18	90
O=C1CC[C@@H](CN(Cc2ccccn2)Cc2nc(Cc3cccc(C(F)(F)F)c3)no2)N1	4	63	71	-5	-18	·	·	·
CCN(CC)CCN(C(=O)c1ccc(S(=O)(=O)N(C)C2CCCCC2)cc1)c1nc2ccc(OC)cc2s1	·	103	129	·	5	·	·	·
O=C(N/N=C/c1c[nH]c2ccccc12)c1cc(-c2ccc(-c3ccccc3)cc2)n[nH]1	-20	93	78	-33	-9	·	·	·
CC(C)C(=O)c1ccc(O)c(O)c1	-3	70*[inhibitor]	68	·	-33	106	12	104
CCS(=O)(=O)N1N=C(c2ccc(NS(C)(=O)=O)cc2)CC1c1ccccc1 (centres undefined)	11	32*[inhibitor]	·	3	·	76	-9	74
COc1ccc(C(=O)OCc2csc(C)n2)c(O)c1	1	98	90	-2	-10	·	·	·
COc1cccc(N/C(SCc2ccccc2C)=C(/C#N)C(=O)NCc2cccs2)c1	·	130*	97	-15	-1	83	-21	84
O=C(c1ccc2snnc2c1)N1CCN(c2ccccn2)CC1	·	101	103	0	3	·	·	·
Cc1ccc(S(=O)(=O)N2CCOCC2)cc1NC(=O)CSc1nnc2cc(C)c3ccccc3n12	-1	141*	107	-4	4	98	-5	95
O=C(CSc1nc2ccccc2s1)N/N=C/c1cc([N+](=O)[O-])ccc1O	1	98	100	·	5	·	·	·
O=C(NNC(=S)Nc1cccc(C(F)(F)F)c1)c1ccccc1Cl	-2	66*[inhibitor]	91	-15	1	103	4	100
CCCN(CC(=O)Nc1cccc(Br)c1)CC(=O)Nc1ccc(F)c(F)c1F	5	101	154*	-32	31	103	-3	101
COCCNC(=O)CN(Cc1cccs1)C(=O)CCC(=O)Nc1nccs1	11	99	97	13	-10	·	·	·
COc1cc(NC(=O)C2CCN(S(=O)(=O)c3cccnc3)CC2)cc(OC)c1OC	4	115	114	6	25*	104	10	108
N=C1/C(=C/c2ccco2)C(=O)N=C2SC(CC(=O)N3CCCC3)=NN12	·	100	98	·	-6	·	·	·
CN(CC(=O)NCc1ccncc1)S(=O)(=O)c1ccc2ccccc2c1	16	129*	111	23	0	104	4	101
O=c1onc(-c2ccccc2Cl)n1-c1ccccc1Cl	14	·	·	·	·	·	·	·
COc1ccc(/C=C(\C#N)c2nc3ccccc3[nH]2)cc1O	-12	98	98	·	-3	·	·	·
NS(=O)(=O)c1ccc(NC(=O)CSc2nc(Nc3ccccc3)nc(N3CCOCC3)n2)cc1	·	105	106	·	5	·	·	·
SMILES	Pf gamet viab	MEKK3 PB1 HTS	MEKK2wt PB1 HTS	Arbovirus inh	MEKK2mut PB1 HTS	MEKK2wt confirm	MEKK2mut-MEK5	MEKK3-MEK5 inh
CC(=O)c1oc2ccccc2c1NC(=O)CN1CCCCC1	-1	4.0*[inhibitor]	3.0*[inhibitor]	-6	-2	105	6	105
COCCNC(=O)c1n[nH]c2ccccc12	1	70*[inhibitor]	85	9	-3	105	-2	104
CSCCC(=O)N1CCN(CC(=O)N2CCCC2)CC1	·	101	102	·	0	·	·	·
O=C(Cc1ccc([N+](=O)[O-])cc1)NCc1ccccc1Cl	-9	146*	108	-5	1	98	-4	102
CCCCc1nc2cc(C(=O)N3CCCC(OCCC)C3)ccc2o1 (centres undefined)	·	103	101	·	3	·	·	·
Cc1[nH]c(=O)c(C#N)c2c1CSC(C)(C)C2	14	94	97	0	-4	·	·	·
NS(=O)(=O)c1ccc(CCNCc2cc(Br)ccc2OCc2ccccc2)cc1	12	112	145*	-19	8	120	5	103
CCN1CCN(Cc2ccc(NC(=O)c3cc(NC(=O)c4nccnc4N)cc(OC)c3)cc2C(F)(F)F)CC1	17	123*	164*	·	22	144	21	102
COc1ccc(-c2cc(-c3ccc(Cl)cc3)n[nH]2)c(O)c1	·	109	107	·	6	·	·	·
COc1ccc(N2CCN(C(=O)Cn3cnc4c(cnn4-c4ccc(C)cc4)c3=O)CC2)cc1	·	129*	116	-1	1	105	-5	100
CCCCCN(C(=O)CCC(=O)OCc1cccc(C(F)(F)F)c1)c1c(N)n(CCCC)c(=O)[nH]c1=O	·	101	102	·	6	·	·	·
CC(=O)NC(Cc1cccc(F)c1)C(=O)NC1CCN(c2nnnn2-c2ccccc2)CC1 (centres undefined)	10	108	102	16	-1	·	·	·
O=C1OCCC1Sc1nnnn1-c1ccccc1 (centres undefined)	·	102	106	-6	1	·	·	·
CCOC(=O)C1C(=O)C=C(c2ccc(C)cc2)CC1c1ccccc1 (centres undefined)	·	118	105	6	2	·	·	·
COc1ccc(CNCC(O)(c2ccc(Cl)cc2)c2ccc(Cl)cc2)cc1OC	-1	113	179*	-37	39	131	9	100
CCC(CC)NC(=O)CON=C1c2ccccc2-c2ccccc21	-7	146*	107	-7	0	99	-2	102
Cc1ccc(S(=O)(=O)NCc2cccnc2)cc1C(=O)N1CCCC1	·	98	96	·	-1	·	·	·
C/C(=N\OC(=O)c1c(-c2ccccc2Cl)noc1C)c1ccncc1	30	48*[inhibitor]	55	0	-16	106	4	103
O=C(OCc1ccccc1)/C(=C/c1ccc(Cl)cc1)NC(=O)c1ccccc1Cl	-19	109	111	-9	24*	102	-5	103
COC(=O)c1nn(-c2ccc(Oc3ccccc3)cc2)c(=O)cc1O	·	102	99	15	-2	·	·	·

Screens deposited in PubChem BioAssay by several laboratories.
